Sm TGR inh – qHTS Assay for the Inhibitors of Schistosoma Mansoni Peroxiredoxins | Potency, µM (titrated, usually from 114 µM), hits mostly inhibitors | Schistosoma mansoni thioredoxin glutathione reductase (TGR), Q962Y6 | actives 3% (n = 360,000) | purified TGR, DTNB reduction, TNB absorbance 405 nm; active means well fitted inhibition curve with a large enough effect; inconclusive means small, poorly fitted or top-dose-only effect; inactive means no such curve, though single readings can be large or run the other way; further: nearly all actives have a fitted effect of over 60% in size
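Kinetic colorimetric format: TGR-catalysed, NADPH-driven DTNB reduction monitored via TNB absorbance. Enzyme dispensed at 20 nM; compound exposure 15 min at room temperature before reaction start.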
SARS PLP yeast – qHTS of Yeast-based Assay for SARS-CoV PLP; Potency, µM (titrated, usually from 32.9 µM), most hits filed as activators; S. cerevisiae expressing SARS-CoV PLpro, growth rescue; actives 0.19% (n = 330,000); calls by dose curve; further: nearly all actives have a fitted effect of over 55% in size
Large screens that a line does not name were inactive. In the library only some 3% were active in any assay of this set; here they are far more common.

Nc1cccnc1S(=O)(=O)c1ccccc1	none
N#CC1(c2ccccc2)CCCN1C(=O)c1ccc(Br)o1 (centres undefined)	Sm TGR inh 39.8µM
Cc1ccc(-c2cc3nc(C)cc(C)n3n2)cc1	none (no result: Sm TGR inh)
COc1ccc(/C=C/C(=O)O)cc1S(=O)(=O)NCc1ccco1	Sm TGR inh inconclusive
O=C1NC(=Nc2ccc(O)cc2)S/C1=C\C=C\c1ccco1	Sm TGR inh 14.1µM
COc1ccccc1NC(=O)C1=C(C)Nc2nc(SCc3ccccc3F)nn2C1c1cccs1 (centres undefined)	none (no result: SARS PLP yeast)
O=C(NCc1ccccc1)c1c2c(nc3ccccc13)C(=O)N(C1CCCCC1)C2	none (no result: SARS PLP yeast)
Cc1nn(-c2ccccc2)c(OC(=O)C(C)C)c1Sc1ccc(Cl)cc1	none (no result: SARS PLP yeast)
O=C1NC(=O)N(c2ccccc2)C(=O)/C1=C\c1ccc([N+](=O)[O-])s1	Sm TGR inh 10µM
Cc1ccccc1Nc1cc2ccccc2c(=O)[nH]1	Sm TGR inh 3.2µM
COc1ccccc1-c1c(C)nn2c(N3CCN(c4cccc(Cl)c4)CC3)cc(C)nc12	none (no result: SARS PLP yeast)
O=C(NCCc1ccccc1)c1ccc2c(c1)N(Cc1ccc(Cl)cc1)C(=O)CS2	none (no result: SARS PLP yeast)
O=[N+]([O-])c1ccc(S(=O)(=O)N2CCn3cccc3C2c2ccccc2F)cc1 (centres undefined)	Sm TGR inh 35µM (no result: SARS PLP yeast)
COc1cc(/C=N/N2C(C)CCCC2C)cc(Br)c1O (centres undefined)	none
Cc1ccc(/C=C/C(=O)O)cc1S(=O)(=O)NCc1ccco1	Sm TGR inh 31.6µM
COc1cc(/C=N/N2C(=O)CSC2=S)cc(Br)c1O	Sm TGR inh 12.6µM
O=C(Nc1ccc(Cl)cc1C(=O)Nc1ccncc1)c1ccco1	Sm TGR inh 39.8µM
CCOC(=O)/C=C1\CN(Cc2cc(OC)c(OC)c(OC)c2)S(=O)(=O)c2ccccc21	Sm TGR inh inconclusive
O=c1c2ccccc2nc(/C=C/c2ccc([N+](=O)[O-])o2)n1-c1ccc(O)cc1	Sm TGR inh inconclusive
O=S(=O)(c1cccnc1)N1CCn2cccc2C1c1ccccc1F (centres undefined)	Sm TGR inh 32µM
O=C(NCCc1ccccc1)c1ccc(Cn2c(SCc3cccc(F)c3)nc3cccnc32)cc1	none
O=S(=O)(c1cnc(Cl)c(Br)c1)N1CCc2ccccc21	Sm TGR inh 18µM
COc1ccc2ccccc2c1/C=N/N1C(=O)CSC1=S	none
CCCc1ccc(OCC(=O)Nc2sc3c(c2C(=O)OCC)CCC(C(C)(C)C)C3)cc1 (centres undefined)	none (no result: SARS PLP yeast)
COc1ccccc1Oc1c(C)oc2cc(OC(=O)N(C)C)ccc2c1=O	none
CC(C)c1ccc(Nc2cc(C(=O)NC3CCCCC3)c3ccccc3n2)cc1	none (no result: SARS PLP yeast)
O=C(Cn1c(=O)nc(-c2ccccc2)c2cc(Cl)ccc21)NCCCc1ccccc1	none (no result: SARS PLP yeast)
COC(=O)CSc1nc2nc(-c3cccs3)cc(C(F)(F)F)c2c(=O)[nH]1	none
Cc1ccc(C(=O)CSc2ncc3c(n2)-c2ccccc2N(Cc2ccc(Cl)cc2)S3(=O)=O)cc1	none (no result: SARS PLP yeast)
CCNC(=O)CN1C(=O)NC(Cc2ccccc2)(Cc2ccccc2)C1=O	none
CCCCOC(=O)c1ccc(Nc2ncnc3c2cnn3-c2cccc(C)c2)cc1	none (no result: SARS PLP yeast)
CCOP(=O)(Cc1ccccc1)OCC	none
CC1CCC(NC(=O)c2ccc3c(c2)N(Cc2ccccc2F)C(=O)c2ccccc2S3=O)CC1 (centres undefined)	none (no result: SARS PLP yeast)
Cc1ccc(C2CC(c3cccs3)=NN2C(=O)CCl)cc1 (centres undefined)	Sm TGR inh 2.51µM
O=C(/C=C/c1ccccc1)N1CCN(Cc2cc(=O)n3nc(-c4ccccc4Cl)sc3n2)CC1	none (no result: SARS PLP yeast)
COc1cc(/C=C/C(=O)O)cc(S(=O)(=O)N(C)CCO)c1OC	none
COc1cc(/C=C2/SC(=Nc3ccc(O)cc3)NC2=O)cc(OC)c1O	none
COc1ccc(Cl)cc1S(=O)(=O)Nc1cccc(-c2ccc(N3CCCC3)nn2)c1	none (no result: SARS PLP yeast)
NC(=O)CCCn1c(C(=O)c2cc(Cl)c(N)c(Cl)c2)c2ccc(C(F)(F)F)cc2[n+]1[O-]	Sm TGR inh inconclusive
O=C1OC(Nc2nc3ccccc3s2)c2ccccc21 (centres undefined)	none
O=[N+]([O-])c1cccc(/C=C2\CCC(/C=N/Nc3ccc4ccccc4n3)=C2N2CCOCC2)c1	none
COC(=O)c1c(NC(=O)CCl)sc(C(=O)N2CCOCC2)c1C	Sm TGR inh 31.6µM
O=S(=O)(c1cnc(Cl)c(Cl)c1)N1CCCc2ccccc21	Sm TGR inh inconclusive
COC(=O)c1ccc(Nc2nnc(-c3ccc(C)c(S(=O)(=O)N4CCN(C)CC4)c3)c3ccccc23)cc1	none (no result: SARS PLP yeast)
C=C(CC)C(=O)c1ccc(OCC(=O)O)c(Cl)c1Cl	Sm TGR inh 35µM
CCn1cnc2c(NCCc3cccnc3)nc(C#N)nc21	Sm TGR inh 50.1µM
O=C1CSC(=S)N1/N=C/c1c(F)cccc1F	Sm TGR inh 8.91µM
O=C(Nc1ccccc1O)c1cc(S(=O)(=O)N2CCCC2)ccc1Cl	none (no result: SARS PLP yeast)
CCCn1nnc(NC(=O)/C=C/c2ccccc2)n1	none
Cc1ccc(/C=C/C(=O)O)cc1S(=O)(=O)N(C)CCO	Sm TGR inh 22.4µM
Cc1ccc(S(=O)(=O)Nc2cc(-c3nn(C)c(=O)c4ccccc34)ccc2N2CCOCC2)cc1	Sm TGR inh 56µM
Cc1ccccc1CN1C(=O)c2ccccc2S(=O)c2ccc(C(=O)N3CCOCC3)cc21 (centres undefined)	none (no result: SARS PLP yeast)
CCCN1C/C(=C/c2cccc([N+](=O)[O-])c2)C(=O)/C(=C/c2cccc([N+](=O)[O-])c2)C1	none
Cc1ccc(N2C(=O)CC(Nc3ccccc3)C2=O)cc1 (centres undefined)	none
Cc1cc(C)cc(NC(=O)c2cc(S(=O)(=O)N3CCC(C)CC3)cn2C)c1	none (no result: SARS PLP yeast)
O=C1C=CC(=O)N1c1ccc(Sc2ccc([N+](=O)[O-])cc2)cc1	Sm TGR inh 3.16µM
CCN1CCN(C(=O)Cn2ncc3c4ccccc4n(Cc4c(C)cc(C)cc4C)c3c2=O)CC1	none (no result: SARS PLP yeast)
Cc1cccc(N2CCN(CCCNc3ncnc4onc(-c5ccc(F)cc5)c34)CC2C)c1 (centres undefined)	none (no result: SARS PLP yeast)
O=c1[nH]c(Nc2ccc(F)cc2)cc2ccccc12	Sm TGR inh 35µM
COc1ccccc1NC(=O)c1oc2ccccc2c1NC(=O)c1ccc(S(=O)(=O)N(C)C)cc1	none (no result: SARS PLP yeast)
Cc1nc(-c2ccc(S(=O)(=O)NCc3ccc(N(C)C)cc3)cc2)co1	none (no result: SARS PLP yeast)
COc1ccc(CNC(=O)Cn2ncc3c([nH]c4ccccc43)c2=O)cc1	none (no result: SARS PLP yeast)
O=C1CSC(=S)N1/N=C/C=C/c1ccccc1	Sm TGR inh 15.8µM
O=C(O)C1=C[C@@H](c2ccc3c(c2)OCO3)C[C@@H](OCc2ccc(CO)cc2)O1	none
Cc1cccc(Nc2nn3c(=O)c4cc5c(cc4nc3s2)OCO5)c1	none (no result: SARS PLP yeast)
Cc1cc(NS(=O)(=O)c2ccc(NC(=S)NC(=O)c3cccnc3)cc2)no1	none
O=C(NP(=O)(N1CCCC1)N1CCCC1)C1=C(N2CCOCC2)/C(=C/c2cccc([N+](=O)[O-])c2)CC1	Sm TGR inh 17.8µM
O=C(NCCc1nc2ccccc2n1Cc1ccc(F)cc1)c1ccco1	none (no result: SARS PLP yeast)
CC(C)N=c1scc(-c2cccs2)n1/N=C/c1ccc(O)c(O)c1O	Sm TGR inh 20µM
COc1ccc(-c2nc3cc(NC(=O)Cc4ccc(Cl)cc4)ccc3o2)cc1OC	none (no result: SARS PLP yeast)
CCOc1ccc(NC(=S)N/N=C(\C)Cc2ccc(OC)cc2)cc1	SARS PLP yeast inconclusive
Cn1cccc1Cc1nnc(SCC(=O)NCC2CCCO2)n1CCc1ccccc1 (centres undefined)	none
CSc1ncc2c(n1)-c1ccccc1N(Cc1ccc(F)cc1)S2(=O)=O	none (no result: SARS PLP yeast)
Cc1ccc(NC2=NC(c3ccc(F)cc3)n3c(nc(C)cc3=O)N2)c(C)c1 (centres undefined)	none

Source: PubChem (National Center for Advancing Translational Sciences (NCATS))
